This is a sample that favours compounds with a hit; in the whole collection about 1.3% have one here.
NCOA1 inh: SRC1 coactivator transcriptional activity inhibitors, primary screen, cell-based, luminescence | HEK293 GAL4-SRC1 luciferase reporter | inhibition, % at 3.6 µM | 360,000 compounds, 0.12% hits;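 active = inhibition above the campaign mean plus 3 SD, with each screening campaign given its own cutoff, cut at about 60% in these data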;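 also: 0% = DMSO treated cells and 100% = gossypol at 36 µM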
NCOA2 inhibitor: inhibition of GAL4-SRC2 driven luciferase reporter, primary screen, SRC2 inhibitor project, cell-based, luminescence. Nuclear receptor coactivator 2 (Homo sapiens), Q15596. HEK293 GAL4-SRC2 luciferase reporter. inhibition, % at 9 µM. 370,000 compounds, 0.17% hits. AID 651957, 2012;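 active = inhibition above the mean inhibition of all tested compounds plus 3 SD, set per campaign, cut at about 52% in these data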;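 also: 0% = DMSO treated cells and 100% = cells given Gossypol at 36 µM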
COUP-TFII inh: NR2F2 transcriptional activity inhibitors, primary screen, cell-based, luciferase reporter, HEK293T, luminescence. COUP transcription factor 2 (Homo sapiens), P24468. HEK293T NGFI-A luciferase reporter. inhibition, % at 8.6 µM. 370,000 compounds, 0.7% hits;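 active = inhibition above a per-plate cutoff, mean inhibition of test wells between control levels plus 3 SD, cut at about 38% in these data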;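 also: cells cotransfected with COUP-TFII expression vector driving the NGFI-A reporter; 0% = median of COUP-TF2 test wells and 100% = reporter-only cells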
NCOA3 inh: SRC3 coactivator transcriptional activity inhibitors, primary screen, cell-based, luminescence. Nuclear receptor coactivator 3 (Homo sapiens), Q9Y6Q9. HEK293 GAL4-SRC3 luciferase reporter. inhibition, % at 3.6 µM. 360,000 compounds, 0.17% hits;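 active = inhibition above a per-campaign cutoff, the mean of all compounds plus 3 SD, cut at about 60% in these data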;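 also: 0% = DMSO-treated cells and 100% = gossypol-treated cells at 36 µM; higher means less SRC3-driven luciferase light from the GAL4 reporter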
NR5A2 inv ag: LRH-1 (NR5A2) inverse agonists, primary screen, cell-based, luminescence, HEK293T, StAR-luciferase reporter; LRH-1 transfected, 24 h; AID 602396, 2012; inhibition, % at 3.6 µM; 360,000 compounds, 0.13% hits;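 active = inhibition above the mean inhibition of all tested compounds plus 3 SD, cut at about 73% in these data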;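 also: 0% = DMSO wells and 100% = reporter-only cells lacking LRH-1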
Target sequence (O00482 whole entry, looked up): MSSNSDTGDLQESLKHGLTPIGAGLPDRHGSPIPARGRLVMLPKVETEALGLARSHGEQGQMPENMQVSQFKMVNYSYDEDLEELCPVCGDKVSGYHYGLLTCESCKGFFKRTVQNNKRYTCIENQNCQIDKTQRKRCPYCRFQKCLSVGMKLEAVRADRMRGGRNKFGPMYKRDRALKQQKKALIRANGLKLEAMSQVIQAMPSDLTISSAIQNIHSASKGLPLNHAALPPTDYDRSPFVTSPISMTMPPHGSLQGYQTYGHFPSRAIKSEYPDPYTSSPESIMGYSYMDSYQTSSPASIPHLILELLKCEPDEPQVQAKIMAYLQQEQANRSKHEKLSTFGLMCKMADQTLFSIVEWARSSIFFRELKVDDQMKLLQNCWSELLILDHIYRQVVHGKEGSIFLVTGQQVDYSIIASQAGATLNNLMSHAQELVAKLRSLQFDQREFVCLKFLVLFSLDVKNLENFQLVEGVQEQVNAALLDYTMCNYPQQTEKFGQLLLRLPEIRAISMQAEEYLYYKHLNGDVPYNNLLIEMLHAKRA
Gli-Sufu block: Gli-Sufu pathway antagonists, primary screen, luciferase luminescence, Sufu-KO-LIGHT cells, uHTS; Sufu-KO-LIGHT fibroblasts, Gli luciferase reporter luminescence; inhibition, % at 5 µM; 340,000 compounds, 0.74% hits; AID 588413, 2011;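 active = inhibition above about 55%, limit read from the data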;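 also: 0% = DMSO-treated cells and 100% = wells with medium but no cells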
Gli-Sufu confirm: Gli-SUFU pathway antagonists, confirmation, single concentration, luciferase luminescence, Sufu-KO-LIGHT cells | shares compounds with Gli-Sufu block | Gli luciferase reporter | inhibition, % at 5 µM | 2,500 compounds, 40% hits;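 active = mean inhibition at 5 µM reaching about 45%, limit read from the data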;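 also: plate controls were DMSO-treated cells for no effect and wells lacking cells for full effect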
SufuKO cytotox: cytotoxicity in Sufu-KO-LIGHT cells, confirmation, cytotoxicity control for Gli-SUFU antagonist project, cell-based, ATP luminescence, single concentration; shares compounds with Gli-Sufu block; cytotoxicity, % at 5 µM; 2,500 compounds, 32% hits;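 active = mean cytotoxicity at 5 µM above about 25%, limit read from the data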;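 also: cells exposed to compound overnight for roughly 16 to 18 hours; plate controls were DMSO wells with cells for no effect and medium without cells for full effect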
Wnt3a cs: Wnt3a reporter signal inhibition, confirmation, counter-screen for Gli-SUFU antagonist project, Wnt-LIGHT cells, luminescence, single concentration | inhibition, % at 6.25 µM | AID 651995, 2013 | 2,500 compounds, 20% hits | Wnt3a-driven luciferase reporter | shares compounds with Gli-Sufu block;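 active = mean inhibition above about 25%, limit read from the data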
* = called active by the depositor; . = not tested or not shown.

SMILES	NCOA1 inh	NCOA2 inhibitor	COUP-TFII inh	NCOA3 inh	NR5A2 inv ag	Gli-Sufu block	Gli-Sufu confirm	SufuKO cytotox	Wnt3a cs
COC(=O)c1cc(S(=O)(=O)N2CCN(c3ccccc3Cl)CC2)cn1C	.	3	19	.	.	.	.	.	.
CC(=O)N1c2ccc(S(=O)(=O)N3CCC(C(=O)N4CCCCC4)CC3)cc2CC1C (centres undefined)	-24	3	12	26	12	55	49*	24	-5
NC(N)=NC(N)=Nc1ccc(SC(F)(F)F)cc1	-5	27	4	22	22	67*	72*	28*	94*
Cc1ccc(C)c(NC(=O)Cn2cc(C(=O)C3CC3)c3ccccc32)c1	-1	-3	2	9	-7	16	.	.	.
O=C(C1CCCN1S(=O)(=O)c1ccc(Cl)s1)N1CCN(c2ccccc2)CC1 (centres undefined)	.	11	-12	.	.	.	.	.	.
O=C(CN(C(=O)CCC(=O)Nc1nccs1)c1cccc(C(F)(F)F)c1)NCC1CCCO1 (centres undefined)	5	-32	-4	-7	-2	56*	17	26*	-26
Cc1cc(C)nc(N2CCC(C(=O)N(C)CCc3ccccn3)CC2)n1	.	22	-11	.	.	.	.	.	.
CCOc1cc(CNCc2ccccc2)ccc1OCc1ccc(Cl)cc1	-9	32	28	6	-4	-2	.	.	.
O=C1COc2ccc(-c3csc(=Nc4ccc(OC(F)F)cc4)n3CC3CCCO3)cc2N1 (centres undefined)	2	20	6	15	22	1	.	.	.
CCOc1ccc(-n2c(SC/C=C/c3ccccc3)nnc2-c2cccs2)cc1	.	-23	-6	.	.	.	.	.	.
CCOc1ccc(-c2nc(CSCC(=O)NC3CC3)c(C)o2)cc1	-75	.	.	2	9	90*	93*	13	-2
CCN(C(=O)CSc1nnc(-c2ccncc2)n1Cc1ccccc1)C1CCS(=O)(=O)C1 (centres undefined)	8	-3	-4	3	11	58*	15	19	-6
Cc1c(C(=O)NCC(c2ccco2)N2CCCC2)sc2ccccc12 (centres undefined)	-2	-19	9	-43	2	4	.	.	.
O=C1c2ccccc2S(=O)(=O)c2cc(C(=O)N3CCN(c4ccc(Cl)cn4)CC3)ccc21	-3	-12	7	3	11	-3	.	.	.
CCN(c1cccc(C)c1)S(=O)(=O)c1ccc2c(c1)CCN2C(C)=O	8	1	9	11	5	5	.	.	.
CCOCCCNC(=O)C(NC(=O)c1ccc(NC(C)=O)cc1)c1ccc(C)cc1 (centres undefined)	12	11	-5	29	-16	96*	14	1	4
Cc1cc(C)cc(OCC(=O)NCC2CCCO2)c1 (centres undefined)	7	47	16	39	11	71*	39	16	38*
CN1CCCN(C(=O)C2CCN(c3ncnc4c3sc3cccc(F)c34)CC2)CC1	.	-10	-2	.	.	.	.	.	.
COc1cc(C2c3cc4c(cc3C(OC3OC5COC(c6cccs6)OC5C(O)C3O)C3COC(=O)C23)OCO4)cc(OC)c1O (centres undefined)	81*	-3	-22	77*	65	82*	81*	72*	57*
CCOCCCNc1ncnc2c1[nH]c1ccccc12	-2	14	36	1	6	4	.	.	.
COc1ccc(CN(C2CCCC2)S(=O)(=O)c2ccc(-n3cnnn3)cc2)cc1	8	18	15	2	0	58*	14	11	1
O=C(c1ccc(Cl)cc1)N1CCN(c2ccnc3cc(Cl)ccc23)CC1	19	0	23	19	-9	67*	69*	18	4
Cc1ccc2c(c1)NCC(C(=O)NC1CCCCC1)O2 (centres undefined)	0	.	.	3	-9	52	9	-4	-4
CC(=O)Nc1ccc(S(=O)(=O)N2CCC(C(N)=O)(N3CCCCC3)CC2)cc1	-103	-38	-6	-8	9	55*	30	-1	14
Cc1ccc2nc(SCC(=O)NCc3ccccc3)nc(=O)n2c1	-19	5	13	8	-7	97*	21	33*	-17
SMILES	NCOA1 inh	NCOA2 inhibitor	COUP-TFII inh	NCOA3 inh	NR5A2 inv ag	Gli-Sufu block	Gli-Sufu confirm	SufuKO cytotox	Wnt3a cs
Cc1nc2cc(C(=O)N3CCN(C(=O)OCc4ccccc4)CC3)ccc2n1C1CCCC1	.	25	-8	.	.	.	.	.	.
CCCCN(CCCC)c1nc(OC)nc(-n2nnc(C(C)=O)c2C)n1	-11	10	6	18	16	52	23	27*	-31
COC(=O)C1CN(Cc2ccc(OC)cc2)CCS(=O)(=O)N1Cc1cn(CCOC(C)=O)nn1 (centres undefined)	.	14	-13	.	.	.	.	.	.
COc1ccc2nc(NC(=O)CSc3nnnn3C3CCCCC3)sc2c1	-14	-11	10	-12	12	4	.	.	.
CCN(CC)c1ccc(/C=N/Nc2nc(C)cc(=O)[nH]2)c(O)c1	81*	46	-2	84*	33	91*	85*	41*	70*
CNc1ccccc1C(C)(C)c1cc(-c2cccc(Br)c2)no1	-15	-24	33	10	12	71*	75*	17	26*
CCOc1ccc(OCC)c(S(=O)(=O)NCCOC23CC4CC(CC(C4)C2)C3)c1	11	25	37	32	10	52	23	31*	8
COc1nc(NCCC2=CCCCC2)nc(OC)n1	-10	-39	0	7	-15	99*	18	3	-20
Cc1ccc(S(=O)(=O)N2CCSC2)cc1C	0	-22	-9	25	6	56*	13	8	12

Compound activity deposited in PubChem BioAssay by several laboratories.
